TRPML1 inh: qHTS for Inhibitors of the Human Mucolipin Transient Receptor Potential 1 (TRPML1); TRPML1-inducible cells, Ca2+ dye fluorescence, FDSS; active compounds read low; inhibition of EC80 agonist-evoked calcium signal; hit rate 0.02% among 390,000; AID 624415, 2012; activity change, negative = inhibition, % (test concentration not listed); in the data active means activity change below about -50%; inconclusive means between about -30% and that limit;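 further: stimulus is agonist 54-4 at its EC80 concentration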
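TRPML1-DL cells, Tet-induced overnight (~16 h, 37 °C) at 1,500 cells/well, were loaded with Ca8 no-wash dye plus quencher for 45-90 min at room temperature. Compounds were pinned during FDSS kinetic reading; agonist 54-4 at EC80 (4 uM final) then added.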
BRCA1 expr up: qHTS Assay to Identify Small Molecule Activators of BRCA1 Expression. MCF7-BRCA1-FFLuc reporter, luminescence, 48 h; response scale: scaled: vehicle 0%, 10 µM genistein 100%. Potency, µM (highest dose often 46.1 µM), actives largely listed as activators. hit rate 1.1% among 380,000; further: nearly all actives have a fitted effect of over 80% in size
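Cells: MCF7-BRCA1-FFLuc, 2000/well. Exposure: 48 h, 37 °C, 5% CO2. Read: luminescence, 15 min post-substrate. Controls: genistein 10 microM (maximal activation), DMSO (neutral).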
TRPML1 agonist: qHTS for Agonists of the Human Mucolipin Transient Receptor Potential 1 (TRPML1); TRPML1-expressing cells, Ca2+ dye fluorescence, FDSS; Mucolipin-1 (Homo sapiens), Q9GZU1; AID 624414, 2012; hit rate 0.12% among 410,000; activation, % (no concentration beside the values); in the data active means activation above about 50%; inconclusive means mostly about 30% to 49%
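TRPML1-DL cells, Tet-induced overnight (~16 h, 37 degrees C), loaded 45-90 min at room temperature with Ca8 no-wash calcium dye plus quencher. FDSS fluorescence: 10 s baseline, compound pin-transfer, 110 s agonist read, then EC80 54-4 (4uM final) and 110 s antagonist read.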
IL2 activator: qHTS of IL-2 Activators. activation, % (series mostly up to about 46 µM). hit rate 0.065% among 360,000. IL-2 activation reporter assay, cell-based qHTS; stimulated with anti-CD3/CD4/CD28 beads; in transgenic mouse T cells. AID 652025, 2013; in the data active means activation above about 50%; inconclusive means mostly about 30% to 49%
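Quantitative HTS in unstimulated transgenic mouse T cells, with memory T cells as non-tolerant control and PMA/ionomycin as tolerance-bypass control. Compound pretreatment lasted 60 minutes before 18 h bead stimulation; EGFP/DsRed fluorescence read.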
PKM2 activator: qHTS Assay for Activators of Human Muscle isoform 2 Pyruvate Kinase; Pyruvate kinase PKM (Homo sapiens), P14618; purified PKM2, Kinase-Glo ATP luminescence, activation; response scale: 0% is enzyme alone, no compound; Potency, µM (series often up to 57.5 µM), hits mostly activators; hit rate 0.34% among 260,000; further: nearly all actives have a fitted effect of over 55% in size
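hPK-M2, >95% pure; 0.1 mM ADP / 0.5 mM PEP final; imidazole pH7.2 buffer w/ 7 mM MgCl2, 50 mM KCl; 1 h RT; Kinase-Glo lum. Intermediate enzyme activity for dual inhibitor/activator qHTS.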
TSG101-PTAP inh: qHTS Assay for Iinhibitors of HIV-1 Budding by Blocking the Interaction of PTAP/TSG101. Fluorescence polarization, FITC-PTAP peptide / Tsg101 binding. Potency, µM (top dose mostly 115 µM), hits mostly inhibitors. 340,000 tested, under 10 active. AID 493005, 2010; active means well fitted inhibition curve with a large enough effect in the main read-out, with a control signal flat, not every such curve was filed as active; inconclusive means small, poorly fitted or top-dose-only effect, or effect the other way, or a change in a side signal; inactive means no such curve, though single readings can be large or run the other way
Target sequence (Q99816 whole entry, looked up): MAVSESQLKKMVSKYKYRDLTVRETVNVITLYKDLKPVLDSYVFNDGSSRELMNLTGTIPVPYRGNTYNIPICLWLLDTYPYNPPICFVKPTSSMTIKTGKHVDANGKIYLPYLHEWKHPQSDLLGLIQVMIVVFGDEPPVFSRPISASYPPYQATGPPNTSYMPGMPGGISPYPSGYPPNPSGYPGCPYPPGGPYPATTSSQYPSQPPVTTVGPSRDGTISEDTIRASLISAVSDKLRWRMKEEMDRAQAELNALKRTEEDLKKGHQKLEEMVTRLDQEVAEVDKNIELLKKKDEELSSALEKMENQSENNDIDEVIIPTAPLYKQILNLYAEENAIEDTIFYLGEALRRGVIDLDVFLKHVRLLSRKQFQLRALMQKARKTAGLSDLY
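Steps: Tsg101 binding domain dispensed (10 uM final), compounds pinned in DMSO, FITC-labeled PTAP-motif peptide added (50 nM final); after 20 min binding at room temperature, polarization measured.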
Large screens that a line does not name were inactive. The list is not random: actives were taken first. Their share in the collection is about 1.3%. Unless noted, the call rests on the fitted dose curve; in most records, active means well fitted activation curve with a large enough effect; inconclusive means small, poorly fitted or top-dose-only effect; inactive means no such curve, though single readings can be large or run the other way.

c1ccc(N=c2nc(-c3ccccc3)n(-c3ccccc3)s2)cc1	none (no result: TRPML1 inh, IL2 activator, PKM2 activator, TSG101-PTAP inh)
COc1ccc(OC)c(NC(=O)CC2C(=O)NCCN2C(=O)C(F)(F)F)c1 (stereo not given)	none (no result: BRCA1 expr up, IL2 activator, PKM2 activator, TSG101-PTAP inh)
Cc1ccc2c(c1)N(CCCC(=O)NCc1cccc(F)c1)C(=O)CO2	none (no result: BRCA1 expr up, IL2 activator, PKM2 activator, TSG101-PTAP inh)
COC(=O)c1ccccc1NC(=O)c1c(C)oc2ncn(C)c(=O)c12	none (no result: IL2 activator, PKM2 activator, TSG101-PTAP inh)
CCS(=O)(=O)N1CCc2cc(C(=O)NCCc3ccc(OC)c(OC)c3)ccc21	none (no result: IL2 activator, PKM2 activator, TSG101-PTAP inh)
CCN(CC)c1ccc(/C=C/c2ccncc2)cc1	none (no result: TRPML1 inh, BRCA1 expr up, IL2 activator, PKM2 activator, TSG101-PTAP inh)
CN(C)C(=O)CSc1nnc(C23CC4CC(CC(C4)C2)C3)o1	BRCA1 expr up 10µM
CN(/N=C/c1cccs1)c1cc(=O)n(C)c(=O)[nH]1	none
COc1cc(NS(=O)(=O)c2cc3c(cc2C)NC(=O)CO3)cc(OC)c1	PKM2 activator 7.1µM
Cn1cnc2c1c(=O)n(Cc1cccc(F)c1)c(=O)n2C	none (no result: TRPML1 inh, TRPML1 agonist)
O=C(NCc1ccccc1)c1ccc(C(=O)NCc2ccccc2)cc1	none (no result: PKM2 activator)
CCOc1ccc2c(c1)c(=O)c(C(=O)c1ccc(CC)cc1)cn2CC(=O)Nc1ccc2c(c1)OCCO2	none (no result: IL2 activator, PKM2 activator, TSG101-PTAP inh)
CCOc1ccc(N(CC(=O)Nc2ccc(C)c(C)c2)S(C)(=O)=O)cc1	BRCA1 expr up 2µM
Cc1cc2c(cc1S(=O)(=O)Nc1cc(C(F)(F)F)cc(C(F)(F)F)c1)OCC(=O)N2	none (no result: BRCA1 expr up, IL2 activator, PKM2 activator, TSG101-PTAP inh)
O=c1c(Br)c(N2CCOCC2)cnn1-c1ccccc1	BRCA1 expr up 13µM
NCCCN(Cc1ccccc1)c1ccc(Br)cn1	none (no result: TRPML1 inh, IL2 activator, PKM2 activator, TSG101-PTAP inh)
CCOC(=O)/C(C#N)=C\C=C1C=CN(C)C=C1	BRCA1 expr up 4µM, TSG101-PTAP inh inconclusive
O=C(NCc1ccc2c(c1)CCO2)Nc1ccccc1	BRCA1 expr up 1.8µM
CCCN(CCC)CCNC(=O)C1CCN(c2nc3ccc(CC)cc3s2)CC1	none (no result: BRCA1 expr up, IL2 activator, PKM2 activator, TSG101-PTAP inh)
Cn1cccc1C(=O)C(=O)Nc1ccccc1	BRCA1 expr up 7.08µM
CC(C)N(Cc1ccccc1)C(=O)C1CCCN(c2ncnc3onc(-c4ccc(F)cc4)c23)C1 (stereo not given)	none (no result: BRCA1 expr up, IL2 activator, PKM2 activator, TSG101-PTAP inh)
O=C1c2ccccc2C(=O)N1c1ccc(Cl)cc1	none (no result: TRPML1 inh, BRCA1 expr up, TRPML1 agonist, IL2 activator, TSG101-PTAP inh)
Cc1ccc(NC(=O)c2ccc(NC(=O)C3CCCC3)cc2)c(C)c1	none (no result: TRPML1 inh, IL2 activator, PKM2 activator, TSG101-PTAP inh)
COc1ccc(C(=O)Nc2cc(C(C)C)c(O)c(S(=O)(=O)c3ccc(Cl)cc3)c2C)cc1	BRCA1 expr up inconclusive (no result: IL2 activator, PKM2 activator, TSG101-PTAP inh)
Cc1nn(C)c(C)c1CNC(=O)Nc1cccc(Cl)c1	BRCA1 expr up 4µM
CCCCN1C(=O)C(=O)N(c2ccccc2)C1=S	BRCA1 expr up 5µM
O=C(NC1CCCCCC1)C(=S)NCc1ccccc1	BRCA1 expr up 11.2µM
COc1cccc(/C=C/c2ccncc2)c1OC	none
COc1ccc(OC)c(Nc2nc(=O)c3cccnc3s2)c1	PKM2 activator 8.9µM
Nc1nonc1-c1noc(CCCN2C(=O)c3ccccc3C2=O)n1	BRCA1 expr up 4.5µM
COc1ccc(S(=O)(=O)N2CCc3ccccc32)cc1C(=O)OCc1c(C)noc1C	PKM2 activator 11µM
C=CCn1c2ccccc2c(=O)c2cc(C#Cc3ccccn3)ccc21	BRCA1 expr up 8.91µM (no result: PKM2 activator)
COc1ccc(CCNC(=O)Cn2ncc3c(C)n(Cc4ccccc4F)c(C)c3c2=O)cc1OC	none (no result: BRCA1 expr up, IL2 activator, PKM2 activator, TSG101-PTAP inh)
O=C(Nc1ccc2nc(-c3ccccc3)[nH]c2c1)c1cccs1	BRCA1 expr up 7.1µM
COC(=O)c1oc2ccc(OC)cc2c1N	BRCA1 expr up inconclusive
CCN(CC)S(=O)(=O)c1ccc(NC(=S)NC(=O)CC(C)C)cc1	none
CCCCOCCCNC(=O)C[C@@H]1C[C@@]2(C(=O)OCC)CCCC=C2N(CCc2ccc(OC)c(OC)c2)C1=O	none (no result: TRPML1 inh, BRCA1 expr up, TRPML1 agonist, PKM2 activator, TSG101-PTAP inh)
O=C1CC(NS(=O)(=O)c2ccc(F)cc2)CN1c1ccc2c(c1)OCCO2 (stereo not given)	none (no result: PKM2 activator)
CN(C)c1ccc(-c2ccc(CCO)cc2)cc1	BRCA1 expr up inconclusive (no result: TRPML1 inh, IL2 activator, PKM2 activator, TSG101-PTAP inh)
COc1cccc(NC(=O)N2CCc3ccccc3C2)c1	BRCA1 expr up 11.2µM
COc1ccc(-c2ccc(CCC(=O)O)n2CC(=O)Nc2cccc(Cl)c2C)cc1	none (no result: BRCA1 expr up, IL2 activator, PKM2 activator, TSG101-PTAP inh)
CCCCc1nc2cc(C(=O)N3CCC(O)CC3)ccc2o1	BRCA1 expr up 3.5µM
COc1ccccc1OC(=O)CCN1c2ccccc2Sc2ccccc21	none
COc1ccc(CCNc2ncnc3c2c(-c2ccccc2)cn3-c2cccc(Cl)c2)cc1OC	TRPML1 agonist 74 (no result: BRCA1 expr up, IL2 activator, PKM2 activator, TSG101-PTAP inh)
CC(=O)Oc1ccc(/C=C2/CCc3ccccc3C2=O)cc1	BRCA1 expr up 13µM
O=C(c1cnn(-c2ccccc2)c1)c1ccccc1O	BRCA1 expr up inconclusive
O=C(Nc1ccc(-c2ccc([N+](=O)[O-])cc2)cc1)c1ccccc1F	none
O=C1c2cccc3c(O)ccc(c23)C(=O)N1Cc1ccco1	TRPML1 agonist 99.2, PKM2 activator inconclusive, TSG101-PTAP inh inconclusive
Cc1cccc(NC(=O)c2sc3nc(-c4cc5ccc(O)cc5oc4=O)[nH]c(=O)c3c2C)c1	TRPML1 inh inconclusive, TRPML1 agonist 112 (no result: BRCA1 expr up, IL2 activator, PKM2 activator, TSG101-PTAP inh)
CC(C)(C)Cc1c(-c2ccc(C#N)cc2)nc2c(Cl)cc(C(F)(F)F)cn12	TRPML1 agonist 72 (no result: PKM2 activator, TSG101-PTAP inh)
